Assay results as given in paper PMC4336329 (PLoS ONE, 2015).
The campaign covered roughly 310,000 compounds. About 14,000 (4.5%) showed an effect of 50% or more. Effects have a minus sign here. The sample holds strong results, similar compounds and a random draw of the others, so the mix is not that of the screen.
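Also: peak tail current of the secondary pulse compared with the same well before compound.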

These compounds were tested against human ether-à-go-go-related gene (hERG) potassium channel (human, UniProt Q12809) (assay: primary screen, population patch clamp on CHO cells stably expressing hERG; higher = less effect of the substance).
Sequence of human ether-à-go-go-related gene (hERG) potassium channel (Q12809 whole entry, looked up): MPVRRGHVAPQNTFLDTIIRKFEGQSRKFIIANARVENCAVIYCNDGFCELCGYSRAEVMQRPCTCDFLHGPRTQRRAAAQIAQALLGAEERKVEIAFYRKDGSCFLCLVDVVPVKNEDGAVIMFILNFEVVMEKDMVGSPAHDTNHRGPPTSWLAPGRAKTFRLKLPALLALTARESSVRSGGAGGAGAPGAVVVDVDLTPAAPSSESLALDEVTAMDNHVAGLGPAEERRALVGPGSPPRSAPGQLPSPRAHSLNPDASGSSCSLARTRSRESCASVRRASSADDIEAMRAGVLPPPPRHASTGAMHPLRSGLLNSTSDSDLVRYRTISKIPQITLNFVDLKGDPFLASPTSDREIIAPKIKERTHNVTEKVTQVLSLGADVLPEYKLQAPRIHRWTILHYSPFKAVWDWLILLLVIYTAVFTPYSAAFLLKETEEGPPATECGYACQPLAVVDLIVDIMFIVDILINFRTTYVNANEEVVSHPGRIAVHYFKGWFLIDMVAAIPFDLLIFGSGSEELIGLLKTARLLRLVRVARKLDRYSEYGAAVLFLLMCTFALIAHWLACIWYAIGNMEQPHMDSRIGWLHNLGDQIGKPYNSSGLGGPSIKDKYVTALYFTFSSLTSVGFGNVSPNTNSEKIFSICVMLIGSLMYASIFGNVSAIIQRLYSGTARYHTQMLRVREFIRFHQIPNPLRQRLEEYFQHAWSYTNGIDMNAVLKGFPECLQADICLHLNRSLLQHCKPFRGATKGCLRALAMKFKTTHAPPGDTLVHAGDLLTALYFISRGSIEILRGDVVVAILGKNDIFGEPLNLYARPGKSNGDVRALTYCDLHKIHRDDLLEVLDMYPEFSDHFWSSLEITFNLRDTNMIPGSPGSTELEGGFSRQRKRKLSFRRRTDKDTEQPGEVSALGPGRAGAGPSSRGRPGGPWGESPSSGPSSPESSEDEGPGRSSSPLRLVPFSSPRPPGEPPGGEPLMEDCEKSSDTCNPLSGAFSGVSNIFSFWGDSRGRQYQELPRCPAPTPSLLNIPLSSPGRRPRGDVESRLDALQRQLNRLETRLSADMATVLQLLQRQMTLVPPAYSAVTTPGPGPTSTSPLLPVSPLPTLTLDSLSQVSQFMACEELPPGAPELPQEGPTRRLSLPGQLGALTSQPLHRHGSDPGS
For `COc1ccc(N2CCN(C(=O)C3CCN(C(=O)c4ccc([N+](=O)[O-])cc4)CC3)CC2)cc1`, the “hERG current change (%, negative = inhibition) at 10uM” value was -69%. In the case of `Cc1cc(=O)oc2cc(OCC(=O)NCCCn3ccnc3)ccc12`, the “hERG current change (%, negative = inhibition) at 10uM” value is reported as 7.58%. In the case of `Cc1ccc(OCC(=O)N(Cc2ccc(C)o2)C2CCS(=O)(=O)C2)cc1` (centres unmarked), the “hERG current change (%, negative = inhibition) at 10uM” value is reported as -52.3%. In the case of `O=C(Nc1ccc(Cl)cc1)OCc1cc(-c2ccccc2Cl)on1`, the “hERG current change (%, negative = inhibition) at 10uM” value is reported as 7.51%. In the case of `Cc1ccccc1NC(=O)COc1coc(CN2CCN(Cc3ccccc3)CC2)cc1=O`, the “hERG current change (%, negative = inhibition) at 10uM” value is reported as -53.3%. `O=C(c1cccc(-c2ccccc2F)c1)N1CC[C@@H](N2CCC(O)CC2)[C@H](O)C1` was tested, and the “hERG current change (%, negative = inhibition) at 10uM” value was -17.7%. In the case of `O=C(Cn1c(=O)[nH]c2ccccc2c1=O)N1CCN(c2cccc(Cl)c2)CC1`, the “hERG current change (%, negative = inhibition) at 10uM” value is reported as 15.7%. For `COc1cccc(NC(=O)C2CCCN(c3ncnc4c3nc3n4CCCCC3)C2)c1` (centres unmarked), the “hERG current change (%, negative = inhibition) at 10uM” value was -67.4%. For `CNC(=O)Nc1ccc(C2SCCS2)cc1`, the “hERG current change (%, negative = inhibition) at 10uM” value was 7.02%. With `CCOC(=O)N1CCN(C(=O)COc2ccc3c(c2)C(=O)CC2(CCN(C(C)=O)CC2)O3)CC1` the “hERG current change (%, negative = inhibition) at 10uM” value was -2.13%. `CCN(CC)CCn1c2c(c(SCC(=O)Nc3cc(C)cc(C)c3)nc1=O)CCC2` was tested, and the “hERG current change (%, negative = inhibition) at 10uM” value was -62.1%. For `CCOc1ccc(CN2CCN(Cc3[nH]c4ccc(OC)cc4c3C)CC2CCO)cc1` (centres unmarked), the “hERG current change (%, negative = inhibition) at 10uM” value was -77.9%. For `Cc1ccc(-n2cc(CN(C)Cc3nccn3C)c(-c3ccc(F)cc3)n2)cc1`, the “hERG current change (%, negative = inhibition) at 10uM” value was -37.6%. In the case of `CCSc1nc(-c2ccccc2)nc2c1CCCC2`, the “hERG current change (%, negative = inhibition) at 10uM” value is reported as 7.26%. `COc1ccc(CN2CCNCC2)c(OC)c1OC` was tested, and the “hERG current change (%, negative = inhibition) at 10uM” value was 9.67%. With `CCOC(CCn1c(SCc2ccc([N+](=O)[O-])cc2)nc2ccccc2c1=O)OCC` the “hERG current change (%, negative = inhibition) at 10uM” value was -39%. For `Cc1ccc(/C=C/c2nnc(-c3ccc(C)cc3)o2)cc1`, the “hERG current change (%, negative = inhibition) at 10uM” value was 11.3%. `COCCNC(=O)[C@@]1(Cc2ccccc2)C=C[C@@H](C)N1C(C)=O` was tested, and the “hERG current change (%, negative = inhibition) at 10uM” value was 11.5%. In the case of `COc1ccc(CCNS(=O)(=O)c2ccc(S(=O)(=O)N3CCCC3)cc2)cc1OC`, the “hERG current change (%, negative = inhibition) at 10uM” value is reported as -6.61%. With `CCOc1ccc(N2CC(C(=O)NCCN3C(=O)S/C(=C\c4cccnc4)C3=O)CC2=O)cc1` (centres unmarked) the “hERG current change (%, negative = inhibition) at 10uM” value was -0.149%. For `CCOC(=O)c1nsnc1NCCSC(=N)N.I`, the “hERG current change (%, negative = inhibition) at 10uM” value was 3.69%. For `CCN(C1CCCCC1)S(=O)(=O)c1ccc(C(=O)O)cc1`, the “hERG current change (%, negative = inhibition) at 10uM” value was 6.74%. In the case of `O=C(c1cc(COc2ccc(-n3cncn3)cc2)on1)N1CCCC1`, the “hERG current change (%, negative = inhibition) at 10uM” value is reported as -12%. In the case of `Cn1c(SC2CCCCC2=O)nnc1-c1ccccc1F` (centres unmarked), the “hERG current change (%, negative = inhibition) at 10uM” value is reported as 9.45%. `O=C(Nc1cccc(F)c1)N1CCC(n2c(=O)[nH]c3ccccc32)CC1` was tested, and the “hERG current change (%, negative = inhibition) at 10uM” value was -19%. `Cc1ccc(C)c(CN2C(=O)CSc3ccc(C(=O)NCCN4CCOCC4)cc32)c1` was tested, and the “hERG current change (%, negative = inhibition) at 10uM” value was 14.6%. With `Cc1ccccc1-c1nnc(CN2CCC(C)CC2)o1.Cl` the “hERG current change (%, negative = inhibition) at 10uM” value was -6.6%. `COCCNCCCCOc1ccc(Br)cc1C.O=C(O)C(=O)O` was tested, and the “hERG current change (%, negative = inhibition) at 10uM” value was -36.7%. With `COCCNC(=O)[C@H](CSCc1ccccc1)N1Cc2ccccc2C1=O` the “hERG current change (%, negative = inhibition) at 10uM” value was -42.6%. `Cc1nnc2ccc(-c3ccc(NS(C)(=O)=O)cc3)nn12` was tested, and the “hERG current change (%, negative = inhibition) at 10uM” value was -16%. `c1ccc(-c2csc3ncnc(N4CCN(Cc5ccc6c(c5)OCO6)CC4)c23)cc1` was tested, and the “hERG current change (%, negative = inhibition) at 10uM” value was -57.6%. In the case of `COc1ccc(C(=O)NCC(=O)OCc2ccc(Cl)cc2Cl)cc1OC`, the “hERG current change (%, negative = inhibition) at 10uM” value is reported as -6.66%. `N#Cc1cncc(-c2ccc3c(c2)OCCOCCOCCOCCOCCO3)n1` was tested, and the “hERG current change (%, negative = inhibition) at 10uM” value was -86.9%. For `c1ccc(COc2ccc(-c3csnn3)cc2)cc1`, the “hERG current change (%, negative = inhibition) at 10uM” value was -3.17%. `CCCc1nnc(SCC(=O)Nc2ccc(OC)cc2)o1` was tested, and the “hERG current change (%, negative = inhibition) at 10uM” value was 28.8%. With `COC(=O)c1cc(C(=O)OC)cc(N2C(=O)CC(NNC(=O)c3ccc(C)cc3)C2=O)c1` (centres unmarked) the “hERG current change (%, negative = inhibition) at 10uM” value was -11.5%. For `O=C(NCCS(=O)(=O)N1CCN(c2ccccc2F)CC1)c1cccc(Br)c1`, the “hERG current change (%, negative = inhibition) at 10uM” value was 2.34%. For `CC(OC(=O)CCN1C(=O)c2cccc([N+](=O)[O-])c2C1=O)C(=O)Nc1cc(Cl)cc(Cl)c1` (centres unmarked), the “hERG current change (%, negative = inhibition) at 10uM” value was -68.6%. With `Cc1ccc(NC(=O)CN(C)C(=O)c2ccc3[nH]c4c(c3c2)CC(C)CC4)cc1` (centres unmarked) the “hERG current change (%, negative = inhibition) at 10uM” value was 8.58%. `O=C(CCNC(=O)c1ccc([N+](=O)[O-])cc1)Nc1nccs1` was tested, and the “hERG current change (%, negative = inhibition) at 10uM” value was 1.93%. `Cc1ccnc(NC(=O)CN(C)S(=O)(=O)c2cccc3nsnc23)c1` was tested, and the “hERG current change (%, negative = inhibition) at 10uM” value was 7.8%. With `O=C(C1CCC1)N1CCN(c2ccnc3cc(Cl)ccc23)CC1` the “hERG current change (%, negative = inhibition) at 10uM” value was -71.4%. With `O=C(c1ccccc1)N1CCN=C1SCc1ccc([N+](=O)[O-])cc1` the “hERG current change (%, negative = inhibition) at 10uM” value was -56.4%. For `COc1ccc(CCN(C)CCC(=O)Nc2cccc(C)c2)cc1OC.Cl`, the “hERG current change (%, negative = inhibition) at 10uM” value was -65.8%.
